HT1080NT lethal – kills 2HG-producing HT-1080-NT fibrosarcoma cells; HT-1080-NT fibrosarcoma viability, CellTiter-Glo ATP luminescence, 48 h; Potency, µM (highest dose often 46.1 µM), inactives show at the top dose activity, negative = less viability, most hits filed as cytotoxic; actives 1.6% (n = 360,000); AID 686970;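 further: NT is the 2HG producing partner of a matched IDH1 knockdown line; 0% = DMSO-treated cells and -100% = media-only wells without cells; nearly all actives have a fitted effect of over 55% in size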
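Viability by CellTiter-Glo luminescence after 48 h compound exposure at 37C of HT-1080-NT cells (750/well, RPMI, 5% FBS). % activity scaled between DMSO wells and medium-only wells, then curve-fitted and categorized by curve class.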
KB-V1 cytotox – kills drug-selected multidrug resistant KB-V1 cells; KB-V1 MDR cells viability, CellTiter-Glo, 72 h; Potency, µM (highest dose often 46.1 µM), hits mostly cytotoxic; actives 3.4% (n = 400,000); further: nearly all actives have a fitted effect of over 60% in size
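Following 72 h at 37 degrees C with compound, KB-V1 cell viability was read by CellTiter-Glo luminescence, medium being phenol-red-free DMEM plus 10% FBS; concentration-response parameters came from normalized, curve-fitted qHTS data.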
TDP1 cell noCPT – qHTS for Inhibitors of human tyrosyl-DNA phosphodiesterase 1 (TDP1): qHTS in cells in absence of CPT. DT40 Tdp1-/- hTDP1 cells, no CPT, ATP luminescence, 48 h. Potency, µM (top dose mostly 46.2 µM), without a hit: at the top dose activity change, negative = growth inhibition, most hits filed as inhibitors. actives 15% (n = 420,000). AID 686978, 2013; further: nearly all actives have a fitted effect of over 55% in size
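Compound effects on proliferation are scored in DT40 Tdp1-/-;hTDP1 cells in the absence of CPT. ATP levels (CellTiter-Glo luminescence) are recorded after a ≥48 hr, 37 °C incubation.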
DT40 TDP1 CPT – growth inhibition of DT40 Tdp1-/-;hTDP1 cells with camptothecin (screen for TDP1 inhibitors); chicken DT40 Tdp1-/-;hTDP1 cells + 20 nM CPT, ATP luminescence, 48 h; Potency, µM (top dose mostly 46.2 µM), for the others: at the top dose activity change, negative = growth inhibition, most hits filed as inhibitors; actives 12% (n = 420,000); AID 686979; further: nearly all actives have a fitted effect of over 55% in size
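Chicken DT40 Tdp1-/- cells complemented with human TDP1, 400 cells/well, exposed to compounds plus 20 nM camptothecin for at least 48 h at 37 C; viability read as ATP content by CellTiter-Glo luminescence.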
KB-3-1 cytotox – KB-3-1 parental cell cytotoxicity; KB-3-1 viability, CellTiter-Glo ATP luminescence, 72 h; Potency, µM (titrated, usually from 46.1 µM), most hits filed as cytotoxic; actives 1.4% (n = 400,000); AID 1347075; further: nearly all actives have a fitted effect of over 60% in size
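Viability of parental KB-3-1 cells, measured by CellTiter-Glo luminescence, followed a 72 h incubation at 37 °C with pinned compounds in phenol-red-free DMEM containing 10% FBS.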
HT1080 IDH1KD tx – kills HT-1080 cells with IDH1 knockdown; HT-1080 IDH1 knockdown viability, ATP luminescence, 48 h; actives 2% (n = 360,000); AID 686971; Potency, µM (titrated, usually from 46.1 µM), for inactives: at the highest dose activity, negative = toxicity, usual class: cytotoxic;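 further: 0% = DMSO wells and -100% = cell-free medium wells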
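Using the IDH1-knockdown HT-1080 line run in the same batch and compound series as the NT line, viability after 48 h at 37 °C was determined by CellTiter-Glo luminescence and expressed as % activity.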
* marks the source's active call; other numbers are inactive results; i = inactive; ? = inconclusive; . = not tested or not shown; ! = a repeat was not active; [ ] = another dose, or the depositor's remark. Hits are enriched below; roughly 19% of the tested compounds scored in any of these assays. The call rests on the fitted dose curve; in most records, active means well fitted curve in the direction sought with a large enough effect; inconclusive means small, poorly fitted or top-dose-only effect, or another doubt; inactive means no such curve, though single readings can be large; an effect the other way counts as inactive or inconclusive. Unless noted, on the % scale 0 is the no-effect control and ±100 the full control effect; potency means the concentration at half of the fitted maximal effect.

SMILES	HT1080NT lethal	KB-V1 cytotox	TDP1 cell noCPT	DT40 TDP1 CPT	KB-3-1 cytotox	HT1080 IDH1KD tx
Cc1ccc(NC(=O)Nc2cc3c(cc2N2CCCCC2)n(C)c(=O)n3C)cc1Cl	.	i	7.31µM*	16.4µM*	i	.
C/C(=N\OC(=O)NC(C)C)c1sc(-c2ccccc2)nc1C	-4.1%	i	?	?	i	-9.9%
COc1cc([C@@H]2c3cc4c(cc3[C@H](O)[C@H]3COC(=O)[C@H]23)OCO4)cc(OC)c1OC	?	0.259µM*	0.146µM*!	0.146µM*	0.103µM*!	0.0065µM*
CC(C)Cc1nnc(NC(=O)CCC(=O)N2CCC3(CC2)OCCO3)s1	8.6%	i	2.6%	15.8%	i	13.4%
CCN1C(=O)c2ccccc2Sc2ccc(C(=O)N3CCC4(CC3)OCCO4)cc21	5.6%	i	13µM*	?	i	-5.1%
Cn1cc(C=C(C#N)C#N)c2ccccc21	12.2%	i	12.0%	7.4%	i	11.6%
CN(C)C(=O)Oc1ccc([N+](=O)[O-])cc1	4.7%	i	12.8%	10.7%	?	-7.4%
COC12C(COC(N)=O)C3=C(C(=O)C(C)=C(N)C3=O)N1CC1C2N1C (stereo not given)	?	?	0.0651µM*	0.0517µM*	?	?
CC(C)Nc1nc(NC(C)C)nc(N(C#N)CCOc2ccc(Cl)cc2Cl)n1	?	?	?	18.4µM*	i	?
Cc1ccc2c(c1)[C@]13CCCC[C@@H]1[C@H](C2)N(C)CC3	.	.	-19.9%	-4.0%	.	.
CCOC(=O)c1ccc(N2CCN(c3ccccc3F)CC2)c(NC(=O)Nc2ccc(Cl)c(Cl)c2)c1	.	.	1.3µM*	1.3µM*	.	.
COC(=O)CNC(=O)c1cn(CCC#N)nc1-c1ccc(F)cc1	-1.4%	i	6.2%	8.0%	i	14.0%
Cc1cccc(C(O)(C(=O)O)c2ccccc2)c1 (stereo not given)	6.1%	i	-0.3%	-2.7%	i	20.7%
C[C@]12CCC(=O)C=C1CC[C@@H]1[C@@H]2CC[C@]2(C)C(=O)CC[C@@H]12	19.1%	?	18.4µM*!	?	i	5.8%
CCOc1cc(CNC2CCCC2)cc(Cl)c1OCc1ccc(F)cc1	?	i	23.1µM*	14.6µM*	i	?
O=[N+]([O-])/C=C/c1c(Cl)cccc1Cl	?	?	1.3µM*	0.461µM*	?	?
O=C(NCC1=C(c2cccc3ccccc23)C[C@@H]2CC[C@H]1N2Cc1ccco1)c1cccs1	?	i	14.6µM*	?	?	?
CC(=O)C1C(N2CC2)CC2C3CC=C4CC(O)CCC4(C)C3CCC21C (stereo not given)	-24.8%	?	5.8µM*	1.84µM*	?	-6.0%
CSc1ncc(CN2CCCC(C(=O)c3sccc3C)C2)cn1 (stereo not given)	-17.5%	?	?	?	i	-11.3%
Cc1nn(CC(C)C)c(Cl)c1C(=O)NC1CCCCC1	10.6%	i	-12.2%	7.4%	i	8.4%
O=C(CSc1ncnc2c1nnn2-c1ccc(F)cc1)NCC1CCCO1 (stereo not given)	-15.5%	i	20.6µM*	14.6µM*	i	-7.8%
c1ccc2sc(C3(N4CCCC4)CCCCC3)cc2c1	.	.	20.6µM*	?	.	.
COC(=O)C1=C(c2ccccc2OCc2ccccc2)C[C@@H]2CC[C@H]1N2C	-7.6%	i	23.1µM*	?	i	-12.7%
CSc1nc2ccccc2c(=O)n1-c1cccnc1	2.0%	i	-15.3%	9.9%	i	-2.5%
O=c1[nH]c2ccccc2n1CCCN1CCC(n2c(=O)[nH]c3cc(Cl)ccc32)CC1	-0.9%	i	23.7µM*!	?	i	-26.6%
SMILES	HT1080NT lethal	KB-V1 cytotox	TDP1 cell noCPT	DT40 TDP1 CPT	KB-3-1 cytotox	HT1080 IDH1KD tx
C[N+]1(C)[C@@H]2CC[C@H]1CC(OC(=O)C(c1ccccc1)c1ccccc1)C2 (stereo not given in full)	3.9%	i	?	?	i	4.6%
COc1ccc(-c2nnc(Nc3nc4c(OC)cccc4s3)o2)c(OC)c1	3.98µM*	?	4.11µM*	4.61µM*	?	3.16µM*
CC1C(=O)OC2CCN3CC4OC4(COC(=O)C(C)(O)C1(C)O)C23 (stereo not given)	10.4%	i	3.0%	2.3%	i	24.1%
Nc1c(C(=O)Nc2cccc(Br)c2)sc2nc3c(cc12)N1CCC3CC1	.	?	.	.	i	.
CCOC(=O)CC1c2ccccc2-n2nncc2CN1CC1CCCCC1 (stereo not given)	-5.9%	?	?	?	i	2.9%
O=C(NCC1=C(c2cccc3ccccc23)C[C@@H]2CC[C@H]1N2Cc1ccco1)c1cccnc1	-8.7%	i	?	?	i	6.2%
C[C@]12CC[C@H](O)CC1=CCC1C2CC[C@]2(C)C(=O)CC[C@@H]12 (stereo not given in full)	.	.	29.9µM*	29.9µM*	.	.
Cc1[nH]nc2c1C1(CCC(c3ccccc3)CC1)C(C#N)=C(N)O2 (stereo not given)	-13.7%	i	-28.0%	?	i	-26.0%
CC(C)n1c(O)c(C2c3cc(Cl)ccc3Oc3[nH]c(=O)n(C(C)C)c(=O)c32)c(=O)[nH]c1=O (stereo not given)	5.17µM*	7.31µM*	2.91µM*	2.91µM*	8.2µM*	2.31µM*
Cc1cc(NC(=O)CCl)nn1C	?	20.6µM*	14.6µM*	23.1µM*	13µM*	?
COc1ccc(-n2c(C)nc3ccccc3c2=O)c([N+](=O)[O-])c1	17.3%	i	?	-20.3%	i	0.1%
CCc1ccc(NC(=S)NC2CC3CCC(C2)N3Cc2ccco2)cc1 (stereo not given)	?	?	23.1µM*	18.4µM*	i	?
COc1cccc(O)c1CN1CCCC(C(=O)c2ccccc2SC)C1 (stereo not given)	?	?	18.4µM*	16.4µM*	i	?
Cc1ccc(-c2nc3ccccc3c(=O)n2-c2ccncc2)cc1	3.1%	?	?	-27.3%	i	-1.7%
COC(=O)C1=C(c2ccc(S(C)(=O)=O)cc2)C[C@@H]2CC[C@H]1N2C(=O)N1CCCCC1	4.0%	i	-18.5%	-27.1%	i	8.1%
NC[C@H](CC(=O)O)c1ccc(Cl)cc1	.	.	-4.0%	?	.	.
CC(=O)N1N=C(c2cccnc2)OC1c1ccccc1Cl (stereo not given)	3.5%	i	-0.3%	6.0%	i	3.3%
